NPC1 prom act: activates the NPC1 promoter; Potency, µM (top dose mostly 9.22 µM), for inactives: top-dose activation, actives largely listed as activators; 320,000 compounds, 2.4% hits; AID 485313; Huh7 NPC1 promoter luciferase reporter, 24 h; note: % of control where 0% means no effect; nearly all actives have a fitted effect of over 60% in size
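NPC1 promoter–luciferase Huh7 cells; 24 h compound; luminescence.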
ELG1 genotoxic: inducers of genotoxicity in HEK293T ELG1-luciferase cells | HEK293T ELG1-luciferase reporter, luminescence, 16 h | AID 504466 | Potency, µM (titrated, usually from 46 µM), for the others: top-dose activity change, positive = activation, most hits filed as activators | 330,000 compounds, 1.3% hits; note: % of control where 0% means no effect; nearly all actives have a fitted effect of over 60% in size
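16 hr compound incubation (37 °C, 5% CO2) of HEK293T cells carrying luciferase-tagged ELG1; luciferase then measured by ONE-Glo luminescence after 30 min at RT.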
p53 reactivator: re-activators of mutant p53 | H1299 p53-A138V BP100-luciferase reporter, luminescence, 24 h | Potency, µM (series often up to 92.2 µM), without a hit: at the highest dose activity change, positive = activation, usual class: activators | 320,000 compounds, 0.063% hits | AID 504706; note: % of control where 0% means no effect; nearly all actives have a fitted effect of over 45% in size
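H1299 (p53-null), stable ts p53-A138V + BP100-Luc; 1000 cells/well, Opti-MEM/10% FBS; cpd 4 pt, 1:5; 24 h, 37 deg C, 5% CO2; detection reagent 10 min RT; luminescence.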
Rab9 prom act: activators of Rab9 promoter | Huh7 Rab9 promoter-luciferase reporter, luminescence, 24 h | Potency, µM (series often up to 9.22 µM), for inactives: at the highest dose activation, negative = inhibition, most hits filed as activators | AID 485297 | 320,000 compounds, 2.8% hits; note: % of control where 0% means no effect; nearly all actives have a fitted effect of over 60% in size
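Cell-based reporter: Huh7 stable for Rab9 promoter-driven luciferase, plated in reduced-serum medium with 10% FBS at 1500 cells/well, compound-treated 24 h at 37 °C, luminescence read after 10 min reagent.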
SMN2 splice up: enhancers of SMN2 splice variant expression. HEK293 SMN2-luciferase splicing reporter, luminescence, 30-36 h. Potency, µM (highest dose often 46.1 µM), for inactives: top-dose activity change, positive = activation, actives largely listed as activators. 210,000 compounds, 2.8% hits. AID 1458; note: % of control where 0% means no effect; nearly all actives have a fitted effect of over 55% in size
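qHTS luciferase splicing reporter: luminescence rises when SMN2 exon 7 is included in transfected HEK293 cells. Compound exposure lasted 30-36 h at 37C, with 4.5 mM final sodium butyrate as control, followed by a ONE-Glo read.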
FLuc modulator: inhibits or activates purified firefly luciferase, miR-21 counter-screen; P08659; purified FLuc, Km substrates, luminescence inhibition; Potency, µM (titrated, usually from 57.5 µM), without a hit: at the highest dose activity change, negative = inhibition, hits mostly inhibitors; 360,000 compounds, 6.9% hits;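 note: plate controls were vehicle for no effect and reference inhibitor for full effect; nearly all actives have a fitted effect of over 55% in size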
Target sequence (P08659 whole entry, looked up): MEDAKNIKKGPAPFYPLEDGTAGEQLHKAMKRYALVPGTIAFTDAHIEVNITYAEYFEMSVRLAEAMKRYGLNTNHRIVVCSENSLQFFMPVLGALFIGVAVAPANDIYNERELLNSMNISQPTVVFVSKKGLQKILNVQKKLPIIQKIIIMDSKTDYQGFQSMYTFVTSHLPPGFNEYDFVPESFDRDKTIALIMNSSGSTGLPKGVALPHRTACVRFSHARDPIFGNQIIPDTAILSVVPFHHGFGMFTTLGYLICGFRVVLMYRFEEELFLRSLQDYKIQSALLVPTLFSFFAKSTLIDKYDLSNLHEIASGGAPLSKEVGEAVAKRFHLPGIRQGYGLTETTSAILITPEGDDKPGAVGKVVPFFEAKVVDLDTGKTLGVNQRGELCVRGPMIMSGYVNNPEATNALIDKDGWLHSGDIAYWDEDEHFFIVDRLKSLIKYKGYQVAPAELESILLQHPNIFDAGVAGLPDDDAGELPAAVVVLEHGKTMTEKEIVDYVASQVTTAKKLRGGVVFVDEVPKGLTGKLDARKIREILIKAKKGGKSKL
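Biochemical qHTS of compounds, final roughly 60 µM downward over six points, against 10 nM purified firefly luciferase using Km concentrations of substrates (10 uM D-luciferin, 10 uM ATP) in Tris acetate pH 7.5 buffer; luminescence output.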
Numbers without * were called inactive; ? = inconclusive; · = not tested or not shown; [ ] = another dose, or the depositor's remark. In the library only some 7.4% were active in any assay of this set; here they are far more common. Calls come from the whole dose curve; as a rule, active = well fitted curve in the direction sought with a large enough effect; inconclusive = small, poorly fitted or top-dose-only effect, or another doubt; inactive = no such curve, though single readings can be large; an effect the other way counts as inactive or inconclusive. Potency is the fitted concentration of half-maximal effect.

SMILES	NPC1 prom act	ELG1 genotoxic	p53 reactivator	Rab9 prom act	SMN2 splice up	FLuc modulator
CCCCNC(=O)c1cc(Sc2ccc(OCC)cc2)nc2ccccc12	·	·	·	·	·	1%
Cc1cnc(NC(=O)C2CCC(C(C)(C)C)CC2)s1 (stereo not given)	28%	12%	19%	?	·	19µM*
Cc1c(N=C2C=CC(=O)c3ccccc32)c(=O)n(-c2ccccc2)n1C	-19%	-4%	?	-12%	-18%	?
Cc1ccc(NC(=O)c2ccc(S(=O)(=O)N3CCC(C)CC3)cc2)nc1	0%	18µM*	8%	-5%	·	?
Cc1ccc(C(=O)Nc2ccc(Oc3ccc(C(=O)O)c(C(=O)O)c3)cc2)cc1C	-1%	1%	0%	-9%	0%	6µM*
c1cnc2c(OCc3nc4ccccc4[nH]3)cccc2c1	4µM*	?	?	2.2µM*	11µM*	9.5µM*
N=c1oc2cc(O)ccc2cc1C(=O)Nc1ccc(Cl)cc1	2.2µM*	?	31%	3.2µM*	·	3µM*
CC(C)(C)c1ccc(C(=O)NC(=S)N2CCCC2)cc1	4%	1%	-19%	-7%[1.84 µM]	·	9.5µM*
COc1ccc(-c2coc3cc(OC4OC(CO)C(O)C(O)C4O)cc(O)c3c2=O)cc1 (stereo not given)	2.8µM*	?	?	2.8µM*	·	?
Cc1cc(C(=O)NC(C)c2ccc3c(c2)OCO3)cs1 (stereo not given)	11%	-4%	-1%	1%	-19%	1%
COc1ccc(-c2cc(C(=O)NCCN3CCOCC3)c3ccccc3n2)cc1OC	0%	-6%	0%	-3%	·	?
CCN(CC)c1ccc(/C=N/NC(=O)OC)c(O)c1	20%	16%	3%	28%	-12%	11µM*
Cc1cccc(N2CCN(C(=O)c3ccccc3OCc3c(C)noc3C)CC2)c1C	-1%	-5%	-4%	-5%	·	-2%
COC(=O)c1ccc2c(CCO)c[nH]c2c1	?	?	·	29%	·	24µM*
COc1ccc2c(CNC3CCCCCC3)c(C(=O)O)n(Cc3ccccc3F)c2c1	·	·	·	·	·	-10%
NS(=O)(=O)c1ccc(NCc2c(F)cccc2Cl)cc1	0%	-2%	-11%	2%	-9%	2%
CC1CC[C@@]23CCC4(C)[C@@]5(C)CCC6C(C)(C)C(=O)CC[C@@]6(C)C5C=C[C@@]4(OC2=O)C3C1C (stereo not given in full)	·	·	·	·	6%	·
O=[N+]([O-])c1ccc2nc(-c3ccncc3)[nH]c2c1	?	?	8%	28%	·	17µM*
COc1cccc(Nc2nc(-c3sc(C)nc3C)cs2)c1	24%	14%	-14%	26%	·	19µM*
COc1ccc(-c2ccc(-c3noc(-c4cccs4)n3)c(OC)n2)cc1	16%	?	0%	28%	12%	-14%
COc1ccc(Cl)cc1NC(=O)CN(C)CC(=O)Nc1cc(OC)c(OC)c(OC)c1	-31%	-9%	-9%	-16%	·	-1%
COc1cccc(C(=O)CN2CCN(S(=O)(=O)c3ccc(Cl)cc3)CC2)c1	·	·	·	·	·	1%
COc1ccc(CNC(=O)CCc2c(C)nc3c4cccnc4nn3c2C)cc1	·	·	·	·	-8%	1%
CC(C)(Oc1ccc(CCNC(=O)c2ccc(-c3ccc(Cl)cc3)o2)cc1)C(=O)O	-2%	-6%	-2%	1%	-6%	24µM*
Fc1cccc(Cl)c1CNc1ccc(N2CCCC2)cc1	14%	6%	-6%	17%	-12%	9.5µM*
Cc1cc2nc(-c3ccc(SCc4ccccn4)nc3)[nH]c2cc1C	?	-9%	-9%	2.5µM*	-19%	5.4µM*
Cc1cc(NC(=O)c2cc(-c3ccc(C)s3)nc3ccccc23)no1	1%	8%	10%	-2%	-1%	?
COC(=O)c1c(S(C)(=O)=O)nc(-c2ccccc2)[nH]c1=O	-4%	2%	7%	-7%	?	-2%
Cc1c(C(=O)O)sc(=S)n1-c1ccc(Cl)cc1	1%	-7%	0%	2%	-9%	1%
COc1ccc2nc(SCC(=O)C(C)(C)C)[nH]c2c1	2µM*	15µM*	28%	2.2µM*	·	?
